Data: PubChem BioAssay
Active and inactive are the calls of the source.

Columns and labels:
[1] = binders of probe aFSTL3 on microarray, primary screen, stem cell growth factor project, biochemical, small-molecule microarray, fluorescence 635/667 (AID 1064); details: higher = more signal;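 note: measures binding of the biotinylated anti-FSTL3 antibody to printed compounds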
[2] = binders from COS7 lysate, DM2A8 probe, primary screen, torsin A project, cell lysate, small-molecule microarray, fluorescence 635/667 (AID 1065); details: higher = more signal, COS7 lysate expressing mutant human TOR1A
[3] = binders of probe aFGF2 on microarray, primary screen, stem cell growth factor project, biochemical, small-molecule microarray, fluorescence 635/667 (AID 1067); details: higher = more signal;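 note: measures binding of biotinylated aFGF2 protein to printed compounds on slides; z-score merges feature fluorescence and signal-to-noise across triplicate slides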
[4] = binders of probe aFGF10 on microarray, primary screen, stem cell growth factor project, biochemical, small-molecule microarray, fluorescence 635/667 (AID 1071); details: higher = more signal;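 note: score merges 667 nm spot intensity and signal to noise from triplicate slides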
[5] = molecular target: Neurogenic locus notch homolog protein 2 (Homo sapiens) (UniProt Q04721); experiment: Notch2 binders on small-molecule microarrays, primary screen, biochemical, small-molecule microarray, 635 nm fluorescence, stem cell growth factors (AID 1073); details: Notch2 binding, higher = more signal
[6] = molecular target: Pro-neuregulin-1, membrane-bound isoform (Homo sapiens) (UniProt Q02297); experiment: NRG1 binders on small-molecule microarrays, primary screen, psychiatric disease protein project, biochemical, small-molecule microarray, fluorescence 635/667 (AID 1075); details: NRG1 binding, 635 nm fluorescence, higher = more signal;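 note: score combines 667 nm spot fluorescence with signal to noise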
[7] = system: Neuregulin-1 EGF-like domain; experiment: binders of neuregulin-1 EGF-like domain, primary screen, biochemical, small-molecule microarray, 635 nm fluorescence (AID 1081); details: small-molecule microarray binding, higher = more signal;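 note: binding of the protein to compounds printed on small-molecule microarray slides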
[8] = FRG1 promoter luciferase signal modulators, primary screen, FRG1 inhibition for FSHD, cell-based, C2C12 myotubes, firefly/Renilla luciferase, luminescence (AID 1084); details: higher = more signal, called active from +8 up or from −8 down
[9] = binders of probe aFST on microarray, primary screen, stem cell growth factor project, biochemical, small-molecule microarray, fluorescence 635/667 (AID 1086); details: higher = more signal;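 note: score merges 667 nm fluorescence with signal-to-noise of each printed compound spot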
[10] = binders of probe aHhip on microarray, primary screen, stem cell growth factor project, biochemical, small-molecule microarray, fluorescence 635/667 (AID 1087); details: higher = more signal;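 note: score merges spot fluorescence at 667nm with spot signal to noise ratio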
[11] = system: PRMT1 (protein arginine N-methyltransferase 1); experiment: PRMT1 binders on small-molecule microarrays, primary screen, biochemical, small-molecule microarray, 635 nm fluorescence (AID 1088); details: small-molecule microarray binding, higher = more signal;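 note: binding of Prmt1 protein to compounds spotted on small-molecule microarray slides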
[12] = yeast growth modulation, basal conditions, primary screen, YJM789 clinical isolate, OD600, 24 h (AID 1089);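 note: growth of clinical yeast isolate S. cerevisiae YJM 789 seeded 1000 cells per well; test concentration not given here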; details: S. cerevisiae YJM789 growth, higher = more signal, called active from +8 up or from −8 down
[13] = fission yeast growth modulation, primary screen, strain 972, OD600, 24 h, no modulator (AID 1090);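 note: basal condition with compound alone and no growth modifier present; test concentration not given here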; details: S. pombe 972 growth, higher = more signal, called active from +8 up or from −8 down
[14] = S. cerevisiae growth modulation with rapamycin, primary screen, strain BY4716, OD600, 96 h (AID 1091); details: higher = more signal, called active from +8 up or from −8 down; note: test concentration not given here
[15] = molecular target: Torsin-1A-interacting protein 2 (Homo sapiens) (UniProt Q8NFQ8); experiment: LULL1 binders on small-molecule microarray, primary screen, cell lysate, human LULL1 lysate, 635/667 nm fluorescence (AID 1092); details: hLULL1 lysate binding, 635 nm fluorescence, higher = more signal;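 note: probe is lysate of COS7 cells overexpressing human LULL1; score merges per-feature 667 nm fluorescence with signal-to-noise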
[16] = E. coli growth modulation, two-sided OD650, primary screen, E. coli filamentation project, strain DRC41, 24 h (AID 1093); details: OD650, 24 h, higher = more signal, called active from +8 up or from −8 down;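 note: MC1000 strain lacking acrAB efflux and sulA so SOS filamentation is blocked; test concentration not given here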
[17] = small-molecule microarray binders of probe aLefty2, primary screen, biochemical, biotinylated probe, 635/667 nm fluorescence (AID 1094); details: higher = more signal;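 note: score merges spot fluorescence near 667 nm with spot signal-to-noise ratio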
[18] = system: Noggin (protein binding on small-molecule microarray); experiment: Noggin binders on small-molecule microarray, primary screen, biochemical, 635/667 nm fluorescence (AID 1095); details: 635 nm fluorescence, higher = more signal;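 note: score merges 667 nm feature fluorescence with signal to noise over triplicate slides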
[19] = molecular target: Neurogenic locus notch homolog protein 3 (Homo sapiens) (UniProt Q9UM47); experiment: NOTCH3 binders on small-molecule microarray, primary screen, biochemical, 635/667 nm fluorescence (AID 1096); details: NOTCH3 binding, 635 nm fluorescence, higher = more signal
[20] = small-molecule microarray binders of probe aEGFR, primary screen, biochemical, biotinylated probe, 635/667 nm fluorescence (AID 1097); details: higher = more signal;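 note: probe is a biotinylated anti-EGFR antibody binding compounds printed on slides; score combines fluorescence near 667 nm and signal to noise of each spot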

Torsin-1A-interacting protein 2 (Homo sapiens), sequence (Q8NFQ8 whole entry, looked up): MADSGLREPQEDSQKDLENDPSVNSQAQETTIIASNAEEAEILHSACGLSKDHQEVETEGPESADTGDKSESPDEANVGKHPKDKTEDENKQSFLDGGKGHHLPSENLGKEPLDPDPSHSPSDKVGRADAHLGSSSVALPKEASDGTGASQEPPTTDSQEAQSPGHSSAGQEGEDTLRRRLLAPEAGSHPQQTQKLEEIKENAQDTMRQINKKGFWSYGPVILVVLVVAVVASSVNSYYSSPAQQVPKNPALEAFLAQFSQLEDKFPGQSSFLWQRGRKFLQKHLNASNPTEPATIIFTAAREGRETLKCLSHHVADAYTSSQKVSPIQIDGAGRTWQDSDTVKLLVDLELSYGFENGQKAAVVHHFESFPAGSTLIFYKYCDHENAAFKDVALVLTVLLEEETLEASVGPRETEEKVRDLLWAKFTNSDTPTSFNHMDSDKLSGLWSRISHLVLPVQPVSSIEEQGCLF
Neurogenic locus notch homolog protein 3 (Homo sapiens), sequence (Q9UM47 whole entry, looked up): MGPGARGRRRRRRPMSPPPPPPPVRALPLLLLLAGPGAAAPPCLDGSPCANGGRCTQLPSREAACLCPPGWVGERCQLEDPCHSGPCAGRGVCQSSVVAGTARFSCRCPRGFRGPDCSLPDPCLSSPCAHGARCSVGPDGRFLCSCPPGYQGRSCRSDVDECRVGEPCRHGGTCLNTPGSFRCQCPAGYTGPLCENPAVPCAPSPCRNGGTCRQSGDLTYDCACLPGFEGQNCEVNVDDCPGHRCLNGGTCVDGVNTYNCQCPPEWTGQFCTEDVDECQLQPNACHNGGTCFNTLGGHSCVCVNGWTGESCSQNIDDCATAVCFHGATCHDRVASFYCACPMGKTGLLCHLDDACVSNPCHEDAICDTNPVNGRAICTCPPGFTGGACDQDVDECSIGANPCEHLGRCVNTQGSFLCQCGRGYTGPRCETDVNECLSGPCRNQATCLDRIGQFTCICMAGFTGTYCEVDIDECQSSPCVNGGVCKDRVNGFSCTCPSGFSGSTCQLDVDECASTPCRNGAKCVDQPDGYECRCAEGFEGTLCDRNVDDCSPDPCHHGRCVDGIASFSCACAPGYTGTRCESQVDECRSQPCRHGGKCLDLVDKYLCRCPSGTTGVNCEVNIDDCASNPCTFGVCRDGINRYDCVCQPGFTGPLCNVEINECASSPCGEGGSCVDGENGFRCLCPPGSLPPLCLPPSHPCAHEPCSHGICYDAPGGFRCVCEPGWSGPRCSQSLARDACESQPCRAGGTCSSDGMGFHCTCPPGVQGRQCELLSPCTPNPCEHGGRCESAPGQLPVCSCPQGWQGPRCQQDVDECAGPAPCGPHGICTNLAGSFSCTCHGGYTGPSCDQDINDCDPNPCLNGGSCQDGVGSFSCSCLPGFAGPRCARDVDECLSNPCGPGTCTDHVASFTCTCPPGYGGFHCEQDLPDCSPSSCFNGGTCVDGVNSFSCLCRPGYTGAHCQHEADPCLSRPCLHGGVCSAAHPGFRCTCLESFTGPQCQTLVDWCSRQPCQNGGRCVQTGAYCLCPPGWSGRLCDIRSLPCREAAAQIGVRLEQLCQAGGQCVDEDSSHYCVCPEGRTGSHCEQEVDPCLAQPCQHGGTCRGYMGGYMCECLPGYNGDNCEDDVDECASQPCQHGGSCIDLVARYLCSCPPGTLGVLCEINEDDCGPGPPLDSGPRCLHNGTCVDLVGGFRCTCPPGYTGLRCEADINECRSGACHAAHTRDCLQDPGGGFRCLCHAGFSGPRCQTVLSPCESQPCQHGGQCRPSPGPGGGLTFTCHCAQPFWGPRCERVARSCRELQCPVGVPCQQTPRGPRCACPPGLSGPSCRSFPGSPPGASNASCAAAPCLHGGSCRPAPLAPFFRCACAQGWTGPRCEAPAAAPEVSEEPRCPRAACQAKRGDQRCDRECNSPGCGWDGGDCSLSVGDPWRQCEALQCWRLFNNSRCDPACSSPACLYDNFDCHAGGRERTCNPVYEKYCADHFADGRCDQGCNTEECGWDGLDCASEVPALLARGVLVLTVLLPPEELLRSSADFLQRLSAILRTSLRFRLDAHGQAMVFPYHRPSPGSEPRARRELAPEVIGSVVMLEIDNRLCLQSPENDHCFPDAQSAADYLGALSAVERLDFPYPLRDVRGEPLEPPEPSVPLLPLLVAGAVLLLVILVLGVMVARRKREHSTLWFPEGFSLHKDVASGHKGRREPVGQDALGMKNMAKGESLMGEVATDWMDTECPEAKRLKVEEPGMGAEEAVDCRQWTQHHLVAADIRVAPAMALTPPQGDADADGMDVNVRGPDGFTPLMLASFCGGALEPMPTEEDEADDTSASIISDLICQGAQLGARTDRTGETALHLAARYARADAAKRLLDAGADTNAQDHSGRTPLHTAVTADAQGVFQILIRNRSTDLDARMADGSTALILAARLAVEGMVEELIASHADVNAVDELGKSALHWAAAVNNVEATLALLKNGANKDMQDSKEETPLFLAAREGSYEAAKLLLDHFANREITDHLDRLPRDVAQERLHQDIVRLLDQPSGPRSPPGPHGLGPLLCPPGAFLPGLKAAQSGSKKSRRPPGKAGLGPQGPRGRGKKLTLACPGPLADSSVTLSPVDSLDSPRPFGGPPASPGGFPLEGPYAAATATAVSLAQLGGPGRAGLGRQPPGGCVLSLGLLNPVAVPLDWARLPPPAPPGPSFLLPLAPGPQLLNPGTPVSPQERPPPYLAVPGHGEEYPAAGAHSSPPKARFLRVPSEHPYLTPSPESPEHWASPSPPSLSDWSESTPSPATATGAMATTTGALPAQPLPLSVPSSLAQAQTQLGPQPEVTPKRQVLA
Pro-neuregulin-1, membrane-bound isoform (Homo sapiens), sequence (Q02297 whole entry, looked up, the tested form may be a part, canonical isoform): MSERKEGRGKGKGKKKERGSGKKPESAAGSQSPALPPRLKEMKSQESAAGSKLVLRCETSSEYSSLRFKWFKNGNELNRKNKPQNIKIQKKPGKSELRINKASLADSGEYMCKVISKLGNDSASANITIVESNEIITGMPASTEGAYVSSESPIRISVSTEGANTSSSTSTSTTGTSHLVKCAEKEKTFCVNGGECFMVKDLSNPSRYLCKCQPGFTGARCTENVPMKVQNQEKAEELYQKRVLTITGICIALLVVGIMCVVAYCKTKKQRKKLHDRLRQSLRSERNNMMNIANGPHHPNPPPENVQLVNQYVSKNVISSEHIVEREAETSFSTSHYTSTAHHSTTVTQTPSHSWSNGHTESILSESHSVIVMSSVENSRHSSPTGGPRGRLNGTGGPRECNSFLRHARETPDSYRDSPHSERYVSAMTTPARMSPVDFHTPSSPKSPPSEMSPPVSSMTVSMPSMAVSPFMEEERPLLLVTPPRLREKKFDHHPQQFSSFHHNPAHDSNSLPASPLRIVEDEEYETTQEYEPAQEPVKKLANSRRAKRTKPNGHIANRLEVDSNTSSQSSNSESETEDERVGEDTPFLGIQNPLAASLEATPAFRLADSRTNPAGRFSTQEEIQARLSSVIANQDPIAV

| Structure (SMILES) | composite z-score [1] | composite z-score [2] | composite z-score [3] | composite z-score [4] | composite z-score [5] | composite z-score [6] | composite z-score [7] | z-score [8] | composite z-score [9] | composite z-score [10] | composite z-score [11] | z-score [12] | z-score [13] | z-score [14] | composite z-score [15] | z-score [16] | composite z-score [17] | composite z-score [18] | composite z-score [19] | composite z-score [20] |
| --- | --- | --- | --- | --- | --- | --- | --- | --- | --- | --- | --- | --- | --- | --- | --- | --- | --- | --- | --- | --- |
| Cc1ccc(S[C@]2(C(=O)NCCN3CCOCC3)CC(=O)N(Cc3ccccc3)[C@@H]2c2ccc(CO)cc2I)cc1 | 1.09 | -0.883 | -0.0564 | -0.165 | -1.51 | 0.742 | 1.49 | -0.456 (inactive) | -0.39 | -0.0645 | 0.01 | -0.605 (inactive) | -3 (inactive) | 0.576 (inactive) | 2.07 | -1.17 (inactive) | 0.0769 | -1.57 | -0.791 | -0.378 |
| COc1ccc([Si](C)(C)[C@H]2[C@H](CCO)O[C@@]3(C(=O)N(C)c4c(Br)cc(C)cc43)[C@@H]2C)cc1 | 0.107 | 0.325 | -0.116 | 0.243 | 0.432 | 0.679 | 1.12 | -2.14 (inactive) | 0.299 | -0.196 | 1.49 | 0.117 (inactive) | -2.89 (inactive) | 34 (active) | 1.04 | 0.714 (inactive) | -0.1 | 0.76 | 1.1 | -0.0627 |
| CN1C(=O)C2C=CC(C(O)C3CC=CCC3)N(NC(=O)OC(C)(C)C)C2C1=O (stereo not given) | -0.138 | 0.23 | 0.218 | 0.752 | 1.29 | 1.64 | 1.21 | 2.23 (inactive) | 0.879 | -0.0296 | 1.14 | 0.0125 (inactive) | 0.826 (inactive) | 0.259 (inactive) | 3.54 | -1.16 (inactive) | -0.0379 | 0.532 | 0.95 | -0.0197 |
| CCOC(=O)[C@H]1CC=C2CC1C(=O)N1CCC[C@@H]1[C@@H]2O[Si](C)(C)C(C)(C)C (stereo not given in full) | -0.502 | -0.0173 | -0.221 | -0.0337 | -1.9 | -0.596 | -0.415 | -0.591 (inactive) | -0.686 | -0.0994 | -0.295 | -2.4 (inactive) | -21.2 (active) | -1.8 (inactive) | 0.368 | -0.558 (inactive) | -0.376 | 0.451 | -0.979 | -0.265 |
| COCCOC(=O)N1C(=O)[C@@]2(c3cc(C#CC4=CCCCC4)ccc31)[C@H](C(=O)N1CCc3cc(OC)c(OC)cc3C1)[C@H]1C(=O)O[C@H](c3ccccc3)[C@H](c3ccccc3)N1[C@@H]2c1ccc(OCCO)cc1 | -0.137 | 0.492 | -0.0094 | 0.599 | 1.1 | 0.101 | 1.21 | 0.235 (inactive) | 0.533 | -0.0121 | 1.55 | 1.34 (inactive) | 0.713 (inactive) | 3.16 (inactive) | 2.49 | -0.217 (inactive) | -0.119 | 0.916 | 1.09 | -0.0357 |
| COCCOC(=O)N1C(=O)[C@@]2(c3cc(C#Cc4ccc(OC)cc4)ccc31)[C@H](C(N)=O)[C@H]1C(=O)O[C@H](c3ccccc3)[C@H](c3ccccc3)N1[C@@H]2c1ccccc1OCCO | 0.214 | 2.16 | 0.0918 | 1.11 | 1.53 | 1.64 | 1.27 | -1.26 (inactive) | 0.433 | 0.0431 | 1.54 | 1.05 (inactive) | 0.649 (inactive) | 3.72 (inactive) | 2.33 | 0.071 (inactive) | 0.306 | 1.55 | 1.08 | 0.245 |
| CCc1oc(CC[C@@H](CO)NC(=O)NCCn2cc(C3(O)CCCCC3)nn2)c(C(=O)OC)c1C(=O)OC | -0.33 | 0.979 | -0.0549 | 0.809 | 0.924 | 0.172 | 1.23 | 0.306 (inactive) | 0.457 | -0.353 | 1.32 | 0.458 (inactive) | -0.173 (inactive) | -0.874 (inactive) | 0.775 | -1.2 (inactive) | -0.0615 | 1.39 | 0.939 | 0.0473 |
| COC(=O)C(CC#Cc1ccc2c(c1)[C@]1(C(=O)N2)[C@H](C(=O)O)[C@H]2C(=O)O[C@H](c3ccccc3)[C@H](c3ccccc3)N2[C@@H]1c1ccc(O)cc1)C(=O)OC | 0.43 | 0.108 | -0.0973 | 0.528 | -0.806 | 1.42 | 1.23 | 1.34 (inactive) | -0.384 | -0.236 | 0.615 | 1.06 (inactive) | 0.819 (inactive) | -0.567 (inactive) | 2.12 | -0.913 (inactive) | -0.188 | -0.868 | -0.608 | -0.0514 |
| [N-]=[N+]=NCc1ccccc1C[C@]1(C(=O)O)N=C(c2ccc(OCCCO)cc2)O[C@H]1c1ccccc1N=[N+]=[N-] | -0.146 | 0.268 | -0.0004 | 0.833 | 1.52 | 1.78 | 1.25 | -1.47 (inactive) | 0.921 | 0.138 | 1.56 | 0.869 (inactive) | -0.742 (inactive) | 0.924 (inactive) | 3.21 | 0.644 (inactive) | -0.128 | 0.435 | 1.14 | 0.012 |
